Reference: paper PMC4336329 (PLoS ONE, 2015)
Hit rate of the full screen: of about 310,000 compounds, about 14,000 (4.5%) showed an effect of 50% or more. Effects have a minus sign here. The full list was thinned out, with strong results kept by preference.

What follows are compounds tested against human ether-à-go-go-related gene (hERG) potassium channel (human, UniProt Q12809) (assay: primary screen, population patch clamp on CHO cells stably expressing hERG; higher = less effect of the substance).
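Also: peak tail current of the secondary pulse compared with the same well before compound.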

Sequence of human ether-à-go-go-related gene (hERG) potassium channel (Q12809 whole entry, looked up): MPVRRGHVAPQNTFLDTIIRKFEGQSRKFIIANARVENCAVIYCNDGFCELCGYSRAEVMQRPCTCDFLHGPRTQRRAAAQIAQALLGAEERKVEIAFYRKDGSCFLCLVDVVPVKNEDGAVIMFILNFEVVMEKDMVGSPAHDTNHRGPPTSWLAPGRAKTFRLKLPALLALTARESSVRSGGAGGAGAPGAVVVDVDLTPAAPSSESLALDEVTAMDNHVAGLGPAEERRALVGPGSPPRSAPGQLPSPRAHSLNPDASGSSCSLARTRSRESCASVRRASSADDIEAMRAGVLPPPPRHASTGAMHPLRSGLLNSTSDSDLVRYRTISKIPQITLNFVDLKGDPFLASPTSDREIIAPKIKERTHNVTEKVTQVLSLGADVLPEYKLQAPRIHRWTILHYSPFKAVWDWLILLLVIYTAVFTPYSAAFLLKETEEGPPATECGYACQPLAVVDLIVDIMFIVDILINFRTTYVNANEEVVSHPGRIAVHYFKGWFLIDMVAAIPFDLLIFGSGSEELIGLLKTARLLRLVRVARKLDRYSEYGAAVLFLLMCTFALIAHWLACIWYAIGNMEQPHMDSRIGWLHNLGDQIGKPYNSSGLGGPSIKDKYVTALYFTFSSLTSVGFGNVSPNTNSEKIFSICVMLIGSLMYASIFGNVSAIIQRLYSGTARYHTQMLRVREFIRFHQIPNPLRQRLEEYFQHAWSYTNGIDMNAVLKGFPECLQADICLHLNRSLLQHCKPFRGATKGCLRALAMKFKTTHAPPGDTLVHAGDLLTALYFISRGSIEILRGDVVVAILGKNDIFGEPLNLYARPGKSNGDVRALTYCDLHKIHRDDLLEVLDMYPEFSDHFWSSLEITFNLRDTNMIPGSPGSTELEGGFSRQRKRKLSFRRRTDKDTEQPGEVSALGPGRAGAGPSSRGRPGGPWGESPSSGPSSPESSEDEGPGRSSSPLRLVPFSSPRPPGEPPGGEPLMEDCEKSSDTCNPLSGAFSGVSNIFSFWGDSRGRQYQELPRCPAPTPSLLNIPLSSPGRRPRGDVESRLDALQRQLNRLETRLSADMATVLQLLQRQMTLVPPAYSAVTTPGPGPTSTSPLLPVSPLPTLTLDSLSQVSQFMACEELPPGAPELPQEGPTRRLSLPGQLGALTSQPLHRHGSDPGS

| Compound | hERG current change (%, negative = inhibition) at 10uM [%] |
| --- | --- |
| COc1ccc(NC(=O)CN(C)C(=O)/C=C/c2cn(-c3ccccc3)nc2-c2ccc(C)cc2)cc1 | 13.8 |
| COc1ccc(NC(=S)NC23CC4CC(CC(C4)C2)C3)cc1OC | 3.45 |
| Cn1c(N)c(C(=O)COC(=O)CCc2nc3ccccc3s2)c(=O)n(C)c1=O | 5.93 |
| CC(NC(=O)c1ccc(Cl)c(S(=O)(=O)N2CCCCCC2)c1)c1cccnc1 (stereo not drawn) | -52.3 |
| COc1cccc(NC(=O)CSc2nnc(-c3ccoc3C)n2-c2ccccc2)c1 | -85.7 |
| CCOc1cc(S(=O)(=O)NCCCN2CCOCC2)ccc1F | 3.16 |
| NC(=O)CSc1nnc(-c2cccs2)n1-c1ccccc1 | 10.2 |
| CCCCCn1c(CCNC(=O)c2cccs2)nc2ccccc21 | -52.5 |
| COc1ccc(C(=O)N/C(=C\c2cccc3ccccc23)C(=O)N2CCN(C)CC2)cc1OC | -50.6 |
| O=C(ONC1=NCCCCC1)c1ccc([N+](=O)[O-])cc1 | -5.87 |
| COC(=O)c1ccc(NC(=O)CCc2nnc3ccc(N4CCC5(CC4)OCCO5)nn23)cc1 | 10.1 |
| CN(C)C(=O)N1CCC(C(=O)NCc2ccc3c(c2)OCO3)CC1 | 5.54 |
| COc1cc(/C=N/NC(=O)c2nnn(-c3nonc3N)c2C(C)C)ccc1OCc1ccc(F)cc1 | 31.1 |
| Cc1cccn2c(=O)c3cc(S(=O)(=O)c4ccccc4)c(=N)n(Cc4ccco4)c3nc12 | -0.654 |
| N#CC(c1ccccn1)c1ncc(C(F)(F)F)cc1Cl (stereo not drawn) | 23.5 |
| OCCCc1nc2ccccc2n1Cc1ccccc1 | 7.46 |
| COc1cc(/C=C2/C(=N)N3OC(C)=CC3=NC2=O)ccc1OC(=O)c1ccco1 | 29.8 |
| COC(=O)C1CCN(c2ccc([N+](=O)[O-])cc2)CC1 | -21.7 |
| Cc1ccc(C(=O)c2c3ccc(C(F)(F)F)cc3[n+]([O-])n2CCC[NH3+])cc1.O=C([O-])C(F)(F)F | -75 |
| CCCSc1nc2sc3c(c2c(=O)n1CC)CC(C)(C)OC3 | 3.41 |
| CCOC(=O)C1CCN(C(=O)C(C)Sc2ccc(Cl)cc2)CC1 (stereo not drawn) | -27.9 |

| Compound | hERG current change (%, negative = inhibition) at 10uM [%] |
| --- | --- |
| COCCNC(=O)CCC1CCN(Cc2cccc(Oc3ccccc3)c2)CC1 | -55.3 |
| Cc1cccc(Nc2nn3c(=O)c4ccccc4nc3s2)c1 | 23.6 |
| CC(=O)N[C@@H](C)C(=O)N1CCC(n2nccc2NC(=O)CCCc2ccccc2)CC1 | -2.4 |
| CCN(CC)c1ccc(C(=O)N/N=C(\C)c2ccc(OC)c(OC)c2)cc1 | 3.53 |
| CCCCNC(=O)CN1CCN(Cc2ccc3cc(OC)ccc3c2)CC1.O=C(O)C(=O)O | -69 |
| COCCNC(C(=O)Nc1ccc([N+](=O)[O-])cc1Br)c1ccccc1 (stereo not drawn) | -74 |
| CC1CN(S(=O)(=O)c2ccc(F)cc2)CN1C(=O)N1CCOCC1 (stereo not drawn) | 17.6 |
| COc1ccc(CC(=O)N2CC(C)CC(C)C2)cc1OC (stereo not drawn) | 5.21 |
| Cn1c(SCC(=O)c2ccccc2)nnc1-c1ccc(O)cc1 | -11.2 |
| O=[N+]([O-])c1ccc(CN2CCSCC2)cc1 | 15.5 |
| COC(=O)c1c(N)n(Cc2ccc(OC)cc2)c2nc3ccccc3nc12 | -34.1 |
| Cc1ccc(C2CC(c3cccs3)=NN2C(=O)CSc2nc(=O)n3cc(C)ccc3n2)cc1 (stereo not drawn) | -66.6 |
| Cc1sc(NC(=O)CN(Cc2ccccc2)C(=O)C(C)C)c(C(N)=O)c1C | -0.293 |
| O=C(NCc1ccc(F)cc1)C(=O)NCC1OCCN1C(=O)c1cccs1 (stereo not drawn) | -4.15 |
| CCN1CCn2c3c(c4cc(Cl)ccc42)CCCC31.Cl (stereo not drawn) | -39.1 |
| CCN(CC)c1ccc(NC(=S)NCC2CCCO2)cc1 (stereo not drawn) | 7.83 |
| COc1ccc(C2CC(c3cccs3)=NN2C(=O)CSc2nc(=O)n3cc(C)ccc3n2)cc1 (stereo not drawn) | -64.8 |
| CCN(Cc1cc2ccccc2[nH]c1=O)C(=O)c1cccc([N+](=O)[O-])c1 | -21.8 |
| CNC(=S)N(CCc1c(C)[nH]c2ccc(OC)cc12)Cc1cccnc1 | 9.25 |
| O=C(NC1CCCC1)C(c1cccnc1)N(CCc1ccccc1)C(=O)c1ccco1 (stereo not drawn) | -69 |
| COc1ccc(-n2nc(C(=O)c3cccs3)cc(-c3nc4ccccc4[nH]3)c2=N)cc1 | -4.53 |

| Compound | hERG current change (%, negative = inhibition) at 10uM [%] |
| --- | --- |
| Cc1nnc(SCC(=O)NC(=O)NCc2ccco2)n1Cc1ccccc1 | -6.26 |
| CN(C(=O)COC(=O)c1cc(S(=O)(=O)N2CCCCC2)ccc1N1CCOCC1)C1CCS(=O)(=O)C1 (stereo not drawn) | -6.63 |
| CC(C)CC(=O)Nc1ccc(Cc2ccncc2)cc1 | 10.1 |
| CCOC(=O)c1cc(=O)[nH]c2ccccc12 | 19 |
| O=C(Nc1ccc(Cl)cc1)N1CCCN(Cc2ccc(F)cc2)C1 | -75.4 |
| CC(CN1CCOCC1)OC(=O)C(C)(c1ccccc1)c1ccccc1 (stereo not drawn) | -8.05 |
| COc1ccc2c(c1)[nH]c1c(=O)n(/N=C/c3ccc(OC)c(COc4ccccn4)c3)cnc12 | -9.63 |
| O=C(N/N=C/c1cn[nH]c1-c1ccc(Cl)cc1)c1ccc([N+](=O)[O-])cc1 | -51.5 |
| CCC1CCCCN1C(=O)c1ccc2c(c1)C(=O)N(c1ccc(C)cc1)C2=O (stereo not drawn) | -8.83 |
| COc1ccccc1NC(=O)c1ccc(NC(=O)CN2CCN(C(=O)c3ccco3)CC2)cc1 | -72.9 |
| CC(C)c1cc(CNC(=O)CC2C(=O)NCCN2CC2CCCCC2)on1 (stereo not drawn) | 11.2 |
| CCOC(=O)Nc1nnc(Cc2ccc(Cl)c(Cl)c2)s1 | 5.09 |
| N#CCSc1nnc(-c2cccnc2)n1-c1ccccc1 | -7.93 |
| O=C(OCC(=O)N1CCN(c2ccccc2)CC1)c1cc(Cl)ccc1[N+](=O)[O-] | -37 |
| CCCOc1ccc(C(=O)N/N=C/c2ccc(-c3ccc(S(=O)(=O)Nc4ncccn4)cc3)o2)cc1 | -7.38 |
| COCc1ccc(C(=O)N2CCC(CCC(=O)Nc3cccc(C)c3)CC2)s1 | -15.1 |
| Cc1ccc(-n2nnnc2SCC(=O)NCCC2=CCCCC2)c(C)c1 | -13.1 |
| Cc1nc2ccc(Cl)cc2c(=O)n1-c1ccccc1Cl | 5.06 |
| Cc1ccc(CN2CC3CC(C2)c2cccc(=O)n2C3)cc1 (stereo not drawn) | -5.29 |
| O=C(CSc1nnc(SCc2ccc(F)cc2)s1)Nc1ccc(C(=O)O)cc1 | 18.6 |
| COc1ccc(CN2CCCC(C(=O)c3ccc(SC)cc3)C2)cc1Cn1cccn1 (stereo not drawn) | -80.3 |
